Active and inactive are the calls of the source. Rule for the calls: active = hit-call score of the fitted dose curve at least 0.9, where 1 is the maximum; inactive = score below 0.9.
Assay: APR_HepG2_MitoticArrest_72hr: Apredica 72-hour HepG2 Assay for Mitotic Arrest (AID 2282918)
Details: high-content imaging, actives raise or lower the signal
Protocol: APR_HepG2_72hr is a cell-based, multiplexed-readout assay that uses HepG2, a human liver cell line, with measurements taken at 72 hours after chemical dosing in a 384-well plate.APR_HepG2_MitoticArrest_72hr is one of 10 assay component(s) measured or calculated from the APR_HepG2_72hr assay. It is designed to make measurements of cell phenotype, a form of morphology reporter, as detected with fluorescence intensity signals by HCS Fluorescent Imaging technology.Data from the assay component APR_HepG2_MitoticArrest_72hr was analyzed into 1 assay endpoint. This assay endpoint, APR_HepG2_MitoticArrest_72hr, was analyzed with bidirectional fitting relative to DMSO as the negative control and baseline of activity. Using a type of morphology reporter, measures of protein for gain or loss-of-signal activity can be used to understand the signaling at the pathway-level as they relate to the gene . Furthermore, this assay endpoint can be referred to as a primary readout, because this assay has produced multiple assay endpoints where this one serves a signaling function. To generalize the intended target to other relatable targets, this assay endpoint is annotated to the cell cycle intended target family, where the subfamily is arrest.
Cells were treated with dimethyl sulfoxide (DMSO) as a solvent control at a final concentration of 0.5% v/v or with compounds in DMSO with a resulting final DMSO concentration of 0.5% v/v. Compound treatment was done at concentrations of 0.39, 0.78, 1.56, 3.12, 6.24, 12.5, 25, 50, 100, and 200 uM in duplicate on each plate. Cells were treated with compounds for 1, 24, or 72 hr. Carbonyl […] m-chloro-phenylhydrazone (CCCP) and taxol were used as positive controls for mitochondrial function and cytoskeletal stability, respectively; DMSO served as the negative control for this experiment. Cells were fixed by the direct addition of 50 uL formaldehyde in Hank's Balanced Salt Solution (HBSS) to a final concentration of 3.7%. After incubation in the fixation medium for 30 min at room temperature (293-298 K), cells were rinsed twice with HBSS and treated with cell permeabilization buffer (16 uL of 0.5% Triton X-100) for 10 min at room temperature (293-298 K) before labeling. For mitochondrial membrane potential and mitochondrial measurements, pre-fixed cells were incubated with 50 uL of MitoTracker Red CMXRos (Invitrogen) at a concentration of 250 nM for 30 min before fixation. In the remaining cases, post-fixed cells were labeled by incubation with a multiplexed mixture of primary antibodies in HBSS for 60 min at room temperature (293-298 K) to detect immunoreactivity of c-Jun (1:500), phospho-histone H3 (1:100), phospho-histone H2A.x (1:200), p53 (1:400), alpha-tubulin (1:200) and Hoechst 33342 (2 ug/mL). Cells were labeled for multiplexed imaging on two separate plates: a) Hoechst 33342, MitoTracker Red, phospho-histone H3, and alpha-tubulin, and b) Hoechst 33342, phospho-histone H2A.x, and c-Jun. A final rinse with HBSS (50 uL) was performed before analysis. The primary and secondary antibodies for the proteins were phospho-histone H3 (rabbit anti-phospho-histone H3 and FITC-donkey anti-rabbit IgG), phospho-histone H2A.x (mouse anti-phospho-histone H2A.x and FITC-donkey anti-mouse IgG), c-Jun (rabbit anti-phospho-c-Jun and Cy3-donkey anti-rabbit IgG), p53 (sheep anti-p53 and Cy5-donkey anti-sheep IgG), alpha-tubulin (mouse anti-alpha-tubulin and Cy5-donkey anti-mouse IgG). These antibodies are available as the CellCiphr HepG2 assay kit (Millipore).Digital images of each well were captured using a Cellomics ArrayScan VTI (Thermo Scientific Cellomics) (0.8 NA objective, 0.63x optical coupler, and XF-93 filter set) at 20x magnification. The images were acquired using the autofocus feature of the ArrayScan instrument, which entails the following steps. First, the camera focuses on channel 1 (Hoechst 33342), where nuclei are identified. Second, a Z offset of 1 um is used for capturing mitochondria (MitoTracker Red). […]

**Q.** With `ClC(Cl)(Cl)c1ccccc1` as the molecule, how does the outcome read?
**A.** inactive

**Q.** With `Cc1ccc(O)cc1C` as the molecule, how does the outcome read?
**A.** inactive

**Q.** For `O=P(Oc1ccccc1)(Oc1ccccc1)Oc1ccccc1`, which AC50 is on record?
**A.** 62 µM (active)

**Q.** With `CN(C)C(=O)Cl` as the molecule, how does the outcome read?
**A.** inactive

**Q.** With `CCOP(=S)(Oc1ccc([N+](=O)[O-])cc1)c1ccccc1` (stereo not given) as the molecule, how does the outcome read?
**A.** inactive

**Q.** For `COCCOCCO`, which outcome is on record?
**A.** inactive

**Q.** Which outcome does the source give for `O=[N+]([O-])c1ccc(Cl)c(Cl)c1` here?
**A.** inactive

**Q.** With `CCC1(c2ccccc2)C(=O)N=C(O)NC1=O` (stereo not given) as the molecule, how does the outcome read?
**A.** inactive

**Q.** With `CCOS(=O)(=O)OCC` as the molecule, how does the outcome read?
**A.** inactive

**Q.** With `CC(Cc1ccc(OCC(=O)O)cc1)NCC(O)c1csc(C(F)(F)F)n1` (stereo not given) as the molecule, how does the outcome read?
**A.** inactive

**Q.** For `c1nc[nH]n1`, which outcome is on record?
**A.** inactive

**Q.** Which outcome does the source give for `Nc1ccc2ccccc2c1` here?
**A.** inactive

**Q.** Which AC50 does the source give for `c1ccc(OP(Oc2ccccc2)Oc2ccccc2)cc1` here?
**A.** 113 µM (active)

**Q.** For `Nc1cc2c3c(c1)C(c1ccccc1)=N[C@@H](NC(=O)c1cccnc1)C(=O)N3CC2`, which outcome is on record?
**A.** inactive

**Q.** With `O=C(O)C(Cl)Cl` as the molecule, how does the outcome read?
**A.** inactive

**Q.** For `[N-]=[N+]=[N-]`, which outcome is on record?
**A.** inactive

**Q.** For `O=[N+]([O-])c1ccccc1`, which outcome is on record?
**A.** inactive

**Q.** Which outcome does the source give for `CCOP(=S)(OCC)SCSCC` here?
**A.** inactive

**Q.** With `CSC(C)(C)C=NO` as the molecule, how does the outcome read?
**A.** inactive

**Q.** Which AC50 does the source give for `CCCCN(CCCC)SN(C)C(=O)Oc1cccc2c1OC(C)(C)C2` here?
**A.** 54.1 µM (active)

**Q.** For `CCN(CC)c1ccccc1`, which outcome is on record?
**A.** inactive

**Q.** For `CCCN(CCC)c1c([N+](=O)[O-])cc(C(C)C)cc1[N+](=O)[O-]`, which AC50 is on record?
**A.** 31.6 µM (active)

**Q.** With `ClC1=C(Cl)C2(Cl)C3C(Cl)C(Cl)CC3C1(Cl)C2(Cl)Cl` (stereo not given) as the molecule, how does the AC50 read?
**A.** 53.5 µM (active)

**Q.** With `Cc1cccc(N)c1` as the molecule, how does the outcome read?
**A.** inactive

**Q.** Which outcome does the source give for `CCNc1nc(Cl)nc(NC(C)(C)C)n1` here?
**A.** inactive

**Q.** Which outcome does the source give for `CCCCc1ccccc1` here?
**A.** inactive

**Q.** Which outcome does the source give for `CC(C)(C)OOC(C)(C)C` here?
**A.** inactive

**Q.** Which outcome does the source give for `CCOC(=O)c1ccccc1C(=O)OCC` here?
**A.** inactive

**Q.** Which outcome does the source give for `OCC1CO1` (stereo not given) here?
**A.** inactive

**Q.** For `CCOc1ccc(C(C)(C)COCc2cccc(Oc3ccccc3)c2)cc1`, which AC50 is on record?
**A.** 66.6 µM (active)

**Q.** Which outcome does the source give for `Cc1ccc([N+](=O)[O-])cc1C` here?
**A.** inactive

**Q.** For `CC(Cl)(Cl)C(=O)O`, which outcome is on record?
**A.** inactive

**Q.** For `ClC(Cl)c1ccccc1`, which outcome is on record?
**A.** inactive

**Q.** For `CCC(C)(C)c1ccc(O)cc1`, which AC50 is on record?
**A.** 121 µM (active)

**Q.** With `c1ccc2c(c1)Nc1ccccc1S2` as the molecule, how does the outcome read?
**A.** inactive

**Q.** With `Nc1ccc(Cl)cc1` as the molecule, how does the outcome read?
**A.** inactive

**Q.** With `Cc1ccc(N)cc1N` as the molecule, how does the outcome read?
**A.** inactive

**Q.** With `CCCCN(CCCC)N=O` as the molecule, how does the outcome read?
**A.** inactive

**Q.** For `CCCCCCCc1ccc(O)cc1`, which outcome is on record?
**A.** inactive

**Q.** With `O=P1(N(CCCl)CCCl)NCCCO1` (stereo not given) as the molecule, how does the outcome read?
**A.** inactive

Reference: PubChem BioAssay (EPA / NIEHS)
